Reference: PubChem BioAssay (NCI)
The panel holds about 83,000 compounds, 20% with a hit somewhere; the sample as a whole holds those more often.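 Step 1: grow cells in 96-well plates. Step 2: add test compound at a single concentration. Step 3: incubate 48 h. Step 4: record percent growth.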 Unmarked numbers belong to inactive results. Calls of active or inactive are those of the source. The calls were made as follows: active = growth percent below 10; inactive = the rest.

How the values were obtained:
Assay in all cases: NCI-60 one-dose screen, 48 h (100 = growth as untreated, 0 = no growth, -100 = all killed)
Details in all cases: 10 µM unless noted
[1] = test system: DU-145 prostate
[2] = test system: K-562 leukemia
[3] = test system: MALME-3M melanoma
[4] = test system: MDA-MB-231 breast
[5] = test system: RXF 393 renal
[6] = test system: SF-268 CNS
[7] = test system: SF-295 CNS
[8] = test system: SF-539 CNS
[9] = test system: UACC-257 melanoma
[10] = test system: M14 melanoma

Row | SMILES | growth [1] | growth [2] | growth [3] | growth [4] | growth [5] | growth [6] | growth [7] | growth [8] | growth [9] | growth [10]
1 | Cc1ccc(-c2csc(NC(=O)c3ccccc3CN3C(=O)c4ccccc4C3=O)n2)cc1 | 96.5% | 100% | 93.7% | 93.2% | 89.8% | 86.6% | 95.6% | 98.4% | 92.4% | 106%
2 | Cc1ccc(S(=O)(=O)N2CCC(=O)c3ccccc32)cc1 | 62% | 40.2% | 84.9% | 72.9% | 61% | 80.2% | 86.6% | 55.1% | 77.8% | 62%
3 | COc1ccc(-c2nc3c(N)c(CO)cnc3s2)cc1 | 86.6% | 97.2% | 101% | 94.4% | 74.7% | 76.2% | 93.1% | 89.7% | 110% | 99.4%
4 | Clc1c(Cl)[n+](Cc2ccc3ccccc3c2)cn1Cc1ccc2ccccc2c1 | 32.6% | -3.01% (active) | -14.1% (active) | 7.04% (active) | -7.52% (active) | 20.8% | 45.6% | 58.6% | -37.7% (active) | -31.9% (active)
5 | NC(=O)c1c(NC(=O)c2cccs2)sc2c1CCC(=O)C2 | 80.3% | 10.3% | 67% | 26.1% | 46.4% | 30.3% | 86.9% | -3.38% (active) | 63.7% | 26.1%
6 | Cc1ccc(Cl)cc1NC(=O)c1sc2nc3c(cc2c1N)C(=O)CCC3 | 77.4% | 33.6% | 81.1% | 80% | 42.1% | 74.9% | 4.01% (active) | 47.7% | 44.9% | 62.9%
7 | CSC1=Nc2c(c(C)c(-c3ccccc3)n2CCCC(=O)O)C2=NC(=O)C[C@H](C)N12 | 115% | 101% | 102% | 138% | 106% | 110% | 106% | 85.5% | 108% | 102%
8 | COc1ccc(C2CC(c3cc(OC)c(OC)c(OC)c3)=NO2)cc1OCCCCOc1cc2c(cc1OC)C(=O)N1CCC[C@H]1C=N2 (stereo not given in full) | 13.4% | 34.8% | -43.1% (active) | 11.7% | -67.1% (active) | 16.7% | 2.46% (active) | -39% (active) | 24.6% | -16.2% (active)
9 | COc1ccc(N2CCC(=S)NC2=S)cc1 | 108% | 100% | 101% | 103% | 119% | 94.2% | 101% | 99.9% | 102% | 109%
10 | C=C1CC[C@@H]2[C@](C)(COC(C)=O)[C@H](OC(C)=O)CC[C@@]2(C)[C@@H]1CC(Nc1ccc(S(=O)(=O)NC(C)=O)cc1)C1=CCOC1=O (stereo not given in full) | 0.37% (active) | 4.81% (active) | -43.6% (active) | -38.7% (active) | -75.8% (active) | 6.72% (active) | 58.4% | -76.7% (active) | -10.6% (active) | -35.1% (active)
11 | O=C(CN1CCCCCC1)Nc1nc2ccc(NCc3ccc(Cl)cc3)cc2s1 | 101% | 87.9% | 98.1% | 97.3% | 99.2% | 99.9% | 95.9% | 94.8% | 100% | 99.3%
12 | Cc1c2cccnc2c(C)c2c1c1cc(CO)ccc1n2C | 25.3% | 9.28% (active) | 16.8% | 19.9% | 30.2% | 28.8% | 24.7% | 23.2% | -1.38% (active) | 29.8%
13 | C[n+]1ccc(CCc2c[nH]c3ccccc23)cc1 | 111% | 102% | 76.1% | 92.7% | 118% | 94.4% | 94.5% | 95.7% | 104% | 95.1%
14 | N#Cc1nc(-c2ccccc2)oc1S(=O)(=O)N1CCN(c2ccc(F)cc2)CC1 | 98.8% | 3.68% (active) | 51.8% | 83.8% | 89.8% | 88.8% | 105% | 101% | 86.8% | 53.5%
15 | Nc1nc(N)c2c(n1)NC(c1ccc(Cl)cc1)C1CCc3ccccc3C1=N2 (stereo not given) | 64.1% | 31% | 19.6% | 76.8% | 83.3% | 72.3% | 20.7% | 54.3% | 58.2% | 70.4%
16 | Cc1ccc(S(=O)(=O)Oc2ccc3sc4cccc(NCCN(C)C)c4c(=O)c3c2)cc1 | -89.5% (active) | -64.6% (active) | -99.4% (active) | -96.7% (active) | -87.4% (active) | -82.1% (active) | -92.3% (active) | -95.3% (active) | -80.6% (active) | -84.9% (active)
17 | Nn1c(=O)c(=O)[nH]c2c(cnn2-c2ccccc2)c1=O | 114% | 96.4% | 106% | 105% | 113% | 99.7% | 102% | 99.8% | 107% | 110%
18 | COc1cc2c(cc1OCCCCN1CCN(C(=S)SCCC(C#N)(c3ccccc3)c3ccccc3)CC1)N=C[C@@H]1CCCN1C2=O | -96.7% (active) | -34.3% (active) | -79.4% (active) | -23.7% (active) | -83.7% (active) | -69.9% (active) | -8.56% (active) | -91.3% (active) | -11.1% (active) | -29.5% (active)
19 | CC1C(/C=N/NC(N)=S)C(C#N)(C#N)C1(C#N)C#N (stereo not given) | 96.8% | 84.1% | 103% | 106% | 106% | 91.4% | 107% | 111% | 96.3% | 102%
20 | Cc1ccc2c(-n3nc(C#N)c(C#N)c3N)cc(=O)[nH]c2c1 | 94% | 76% | 78.2% | 85.5% | 100% | 94.4% | 94% | 89.8% | 87.9% | 84.9%
21 | CCO/C=N/C1=C(C#N)C(c2ccc(F)cc2)c2sc3c(F)cccc3c2O1 (stereo not given) | 62.4% | 23.5% | 57.6% | 51% | 33.3% | 50.3% | 22% | 28.9% | 60.2% | 29.8%
22 | C=C(CNCCc1ccc(O)cc1)[C@@H]1CC[C@]2(CO)CC[C@]3(C)[C@H](CC[C@@H]4[C@@]5(C)CCC(=O)C(C)(C)[C@@H]5CC[C@]43C)[C@@H]12 | 43.2% | -26.3% (active) | -57.3% (active) | 1.97% (active) | 26% | 45.9% | 84.2% | 78.8% | -12.8% (active) | -76.3% (active)
23 | O=C(/C=C(O)/C=C/c1cccc2[nH]ccc12)/C=C/c1cccc2[nH]ccc12 | 95.6% | 14.5% | 69.4% | 73.8% | 87.4% | 89.5% | 95.5% | 90.4% | 86.4% | 38.9%
24 | COc1ccc2[nH]cc(-c3nc(-c4c[nH]c5c(Cl)nccc45)cs3)c2c1 | 32.6% | 19.3% | 65.8% | 31.7% | 37.7% | 73% | 11.9% | 34.9% | -48.3% (active) | -26% (active)
25 | COc1ccc2c(c1)c(/C(O)=C1\COC(=O)C1=O)cn2Cc1ccc(F)cc1 | 139% | 86.6% | 106% | 94.1% | 104% | 103% | 93.3% | 102% | 95.8% | 116%
26 | O=C1/C(=C/c2ccc(F)cc2)CN(C(=O)C(Cl)Cl)C/C1=C\c1ccc(F)cc1 | -96.5% (active) | -6.01% (active) | -34.9% (active) | -39.8% (active) | -91.8% (active) | -30.9% (active) | -75.9% (active) | -97% (active) | -43.3% (active) | -68.5% (active)
27 | CNC(=O)c1cc(Oc2cccc3nc(NC(=O)Nc4cc(C(F)(F)F)ccc4Cl)ccc23)ccn1 | 78.6% | 80.9% | 69.2% | 49.1% | 73.7% | 74.9% | 106% | 32.6% | 98.3% | 95.1%
